Screening results from PubChem BioAssay.
Only some compounds are listed: those with a hit (about 1.8% of all), similar ones and a draw of the others.
INS-1E GSIS act – GLuc luminescence reporter in INS-1E cells, primary screen for activators of glucose-dependent secretion of insulin. INS-1E GLuc reporter insulin secretion, 2-3 h. activation, % at 16.6 µM. 370,000 compounds, 0.61% hits. AID 743287, 2014;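 active means lowest replicate activation of at least 40%, so every replicate reaches that level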;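 further: 0% = median of neutral control wells and 100% = median of IBMX positive control wells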
NRP1-CendR mod – modulators of CendR peptide binding to NRP-1, primary screen, biochemical, fluorescence polarization, uHTS; inhibition, % at 25 µM; Neuropilin-1 (Homo sapiens), O14786; 360,000 compounds, 0.85% hits; FAM-RPARPAR peptide binding to NRP-1;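 active means inhibition or corrected inhibition above about 18%, plus a signal ratio from 0.5 to 1.5, limit read from the data, passing the limit was not always enough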
Target sequence (O14786 whole entry, looked up): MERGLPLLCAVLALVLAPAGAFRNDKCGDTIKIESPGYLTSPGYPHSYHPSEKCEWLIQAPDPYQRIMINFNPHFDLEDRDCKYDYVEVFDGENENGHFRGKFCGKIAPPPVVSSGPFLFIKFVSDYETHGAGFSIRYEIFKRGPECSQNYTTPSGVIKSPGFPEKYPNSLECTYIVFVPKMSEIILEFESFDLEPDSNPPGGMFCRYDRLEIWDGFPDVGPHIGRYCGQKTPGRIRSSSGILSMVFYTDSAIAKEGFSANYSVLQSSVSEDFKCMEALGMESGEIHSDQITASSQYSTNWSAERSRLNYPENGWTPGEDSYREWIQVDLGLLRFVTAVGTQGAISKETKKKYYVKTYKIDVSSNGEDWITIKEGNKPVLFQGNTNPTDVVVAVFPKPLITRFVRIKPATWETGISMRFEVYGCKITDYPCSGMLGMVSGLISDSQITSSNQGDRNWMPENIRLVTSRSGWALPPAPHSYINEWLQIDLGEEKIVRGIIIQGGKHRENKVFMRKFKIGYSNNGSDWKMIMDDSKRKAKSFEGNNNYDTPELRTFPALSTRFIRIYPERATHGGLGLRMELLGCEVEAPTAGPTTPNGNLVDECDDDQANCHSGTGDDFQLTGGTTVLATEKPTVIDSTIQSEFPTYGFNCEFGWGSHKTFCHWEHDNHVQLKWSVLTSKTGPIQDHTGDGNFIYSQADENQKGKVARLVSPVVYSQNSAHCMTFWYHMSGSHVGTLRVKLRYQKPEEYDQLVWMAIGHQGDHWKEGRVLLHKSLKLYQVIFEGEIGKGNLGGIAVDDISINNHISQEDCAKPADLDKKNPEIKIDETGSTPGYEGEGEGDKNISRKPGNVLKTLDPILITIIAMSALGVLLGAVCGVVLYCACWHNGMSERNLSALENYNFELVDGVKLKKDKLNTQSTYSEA
ABCB6 inh 2 – ABCB6 transporter inhibitors, primary screen, K562-ABCB6 cells, flow cytometry, MLPCN library; 360,000 compounds, 0.19% hits; fluorescence ratio to DMSO, % at 10 µM; K562-ABCB6 porphyrin accumulation, 1 h; active compounds read low;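 active means fluorescence ratio to DMSO below 75%, the collection mean minus 3 SD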;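 further: signal is porphyrin accumulated inside mitochondria; 100% equals median channel fluorescence of DMSO control wells; lower ratio means ABCB6 inhibition with less porphyrin fluorescence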
ARNT-TACC3 inh – disruptors of ARNT/TACC3 protein interaction, primary screen, biochemical, AlphaScreen, single concentration | Transforming acidic coiled-coil-containing protein 3 (Homo sapiens), Q9Y6A5 | AlphaScreen His-ARNT PAS-B/GST-TACC3 binding, luminescence; TACC3 fragment carries E629A point mutation | inhibition, % at 9.99 µM | 390,000 compounds, 0.66% hits | AID 623870, 2012;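 active means mean inhibition of replicates at least 50% and at least half of replicates each reaching 50%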;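 further: 0% = complete ARNT plus TACC3 wells and 100% = ARNT alone without TACC3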
iPSC survival up – enhancers of single-cell hiPSC survival, primary screen, ATPlite luminescence. 100% = ROCK inhibitor wells, 0% = DMSO. survival enhancement, % at 20 µM. AID 602274, 2012. 360,000 compounds, 0.044% hits; in the data active means survival enhancement above about 18%;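 further: cells exposed to compounds for 16 hours before the ATP read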
* = called active by the depositor; nt = no result shown; ! = not active in a repeat.

SMILES	INS-1E GSIS act	NRP1-CendR mod	ABCB6 inh 2	ARNT-TACC3 inh	iPSC survival up
COc1ccc(NC(=O)N(C)C[C@H]2OCc3cn(nn3)CCCC(=O)N([C@@H](C)CO)C[C@H]2C)cc1	0	nt	nt	-3	nt
c1cncc(-c2ccc3ncnc(NCc4ccc5c(c4)OCO5)c3c2)c1	nt	16	97	2	1
C=CCNC(=O)[C@H]1[C@@H]2C(=O)O[C@@H](c3ccccc3)[C@@H](c3ccccc3)N2[C@@H](c2ccc(O)cc2)[C@]12C(=O)N(C(=O)OCCOC)c1ccc(C#CC3(O)CCCCCC3)cc12	nt	nt	nt	9	nt
CCOc1cc(CNCC(O)c2ccccc2)cc(Cl)c1OC (stereo not given)	10	-6	109	nt	0
COc1cc2c(cc1OC)C(c1ccccc1)N(C(=O)CCl)CC2 (stereo not given)	nt	2	100	-3	-2
CN1CCN(NC(=O)c2cccc(S(=O)(=O)N3CCCCCC3)c2)CC1	58*	-1	99	-2	2
C[n+]1cccc2cccc([O-])c21	nt	28*	98	42	0
CCOc1cc(OCC)cc(C(=O)Nc2cccnc2)c1	41*	-14	104	3	1
CSCCC(C(=O)NCc1cccs1)N1C(=O)c2ccccc2C1=O (stereo not given)	-9	-4	99	nt	0
Cc1noc(C)c1NC(=O)N(C)C[C@H]1Oc2c(NC(=O)C3CCCCC3)cccc2C(=O)N([C@H](C)CO)C[C@@H]1C	41*!	5	111	4	-2
COc1ccc(S(=O)(=O)N(C)C[C@@H]2OCc3cn(nn3)CCCC(=O)N([C@H](C)CO)C[C@@H]2C)cc1	4	nt	nt	nt	nt
COc1ccc(CCNC(=O)CCn2c(=O)c3cccn3c3cccnc32)cc1OC	65*	0	96	-3	0
COCCNC(=O)C(=O)Nc1cccc(Br)c1	6	29*	84	-2	0
CC(C)(C)OC(=O)[C@H](NC(=O)OCc1ccccc1)c1ccccc1	-29	0	101	-6	0
COc1cccc2c1C(=N)c1c(O)c3c(c(O)c1C2=O)CC(O)(C(C)=O)CC3OC1CC(N)C(O)C(C)O1 (stereo not given)	nt	10	108	49*	-2
Cc1nnc(N2C(=O)C(O)=C(C(=O)c3ccco3)C2c2cccc([N+](=O)[O-])c2)s1 (stereo not given)	48*	-12	100	-5	0
CCCC(=O)NC(c1ccc(C(C)C)cc1)c1ccc2cccnc2c1O (stereo not given)	nt	13	96	-2	-1
C[C@@H]1CCCCO[C@@H](CN(C)Cc2ccc(C(F)(F)F)cc2)[C@H](C)CN([C@H](C)CO)C(=O)c2cc(NC(=O)Nc3ccc(F)cc3)ccc2O1	-14	nt	nt	12	nt
COc1ccc(NC(=O)Cc2ccccc2)cn1	2	0	95	-3	-1
COc1ccc(N/C=C\C(=O)c2ccc(Br)cc2)cc1OC	131*	-176	95	-7	4
COc1cccc(NC(=O)CN(C)C(=O)c2cccc(NS(=O)(=O)c3ccc(Br)cc3)c2)c1	-26	0	99	9	0
Nc1nc(N)c2cc(Sc3ccc4ccccc4c3)ccc2n1	nt	-8	96	nt	0
COc1cc(NCc2ccccc2)c2ncn(C(C)C)c2c1	nt	5	98	14	-4
CSCC[C@@H](C(=O)NCc1cccs1)N1Cc2ccccc2C1=O	2	21*	96	-5	-2
COc1ccccc1-c1cnc2c(c1)C(=O)N([C@H](C)CO)C[C@@H](C)[C@@H](CN(C)C(C)=O)O2	42*	nt	nt	-4	nt
SMILES	INS-1E GSIS act	NRP1-CendR mod	ABCB6 inh 2	ARNT-TACC3 inh	iPSC survival up
CCOC(=O)c1cnc2ccc(OCC)cc2c1N1CCN(c2ccccc2)CC1	71*	8	95	1	1
C[C@@H]1CCCCO[C@@H](CN(C)Cc2ccncc2)[C@H](C)CN([C@@H](C)CO)C(=O)c2cc(NC(=O)CCCCCC(=O)Nc3ccccc3N)ccc2O1	17	nt	nt	nt	nt
COc1ccc(S(=O)(=O)Nc2cc(SCC(=O)O)c(O)c3ccccc23)cc1	-48	6	102	61*	0
C/C=C/c1cccc(-c2nc(C(=O)N3CCCCC3)cc3c2[C@H](CCO)N(C(=O)NC(C)C)C3)c1	1	22*	99	nt	-1
O=C(C[C@H]1CC[C@@H](NS(=O)(=O)c2ccc(F)cc2)[C@H](CO)O1)NC1CCC1	12	nt	nt	30*	nt
CN(C)C(=O)C[C@H]1CC[C@H]2[C@@H](COc3ccc(NC(=O)C4CC4)cc3C(=O)N2C)O1	8	nt	nt	1	nt
COCC(=O)N1[C@@H](CO)[C@@H](c2ccccc2)C12CN(Cc1ccccc1)C2	-10	nt	nt	nt	nt
O=C(Nc1ccc2c(c1)OCO2)N[C@H]1CC[C@@H](CCNC(=O)C2CCOCC2)O[C@H]1CO	0	nt	nt	-1	nt
COc1ccccc1CN1CC[C@@H]2[C@@H](CO)Nc3ccc(-c4ccc(C(=O)N(C)C)cc4)cc3[C@@H]21	-2	nt	nt	4	nt
COc1ccc2c3c(n(C)c2c1)[C@@H](CO)N(C(=O)CC1CC1)CC31CCN(C(=O)C2CC2)CC1	-1	nt	nt	nt	nt
CC(C)NC(=O)Nc1ccc2c(c1)C(=O)N([C@@H](C)CO)C[C@@H](C)[C@@H](CN(C)C(=O)c1ccccc1)OCCCC[C@@H](C)O2	10	nt	nt	-9	nt
CCOC(=O)C1(Cc2cccc(F)c2)CCN(Cc2ccon2)CC1	-10	30*	98	4	0
COc1ccc2nc(CCN(C)C(=O)C3CCC(=O)N(Cc4cccc(F)c4)C3)[nH]c2c1 (stereo not given)	61*	-12	103	-3	0
COc1ccc(Cn2nnnc2C(c2cc3cccc(C)c3[nH]c2=O)N2CCOCC2)cc1 (stereo not given)	13	4	94	-2	2
N#Cc1cccc(-c2ccc3c(c2)[C@H]2[C@H](CCN2Cc2ccncc2)[C@H](CO)N3)c1	-5	nt	nt	14*	nt
Cc1ccccc1NC(=O)Nc1ccc2c(c1)C(=O)N(C)[C@@H]1CC[C@H](CC(=O)O)O[C@@H]1CO2	6	nt	nt	-4	nt
Cc1cc(C)n(CC2CC(=O)N(c3ccccc3)C2=O)n1 (stereo not given)	8	29*	94	-11	0
OCc1ccccc1OCCCOc1cccc2cccnc12	-7	33*	98	-2	0
CCOCCCn1c(SCC(=O)NC2CCCCC2)nc2ccccc2c1=O	43*	-7	96	nt	-2
Cc1cccc(C)c1-n1nnnc1C1(C)CCC(=O)N1Cc1cccs1 (stereo not given)	53*	-5	95	nt	0
Cc1ccc(NC(=S)N=Nc2c(O)[nH]c3ccccc23)cc1	2	6	104	-5	-2
O=c1[nH]nc(-c2cccs2)c2ccccc12	172*	0	98	-4	0
O=S(=O)(c1ccccc1)c1nc(-c2cccs2)oc1NCCCn1ccnc1	-4	-12	95	10	8
